Measured values from the supplement of paper PMC3334620.
The full ranking holds about 33,000 sequences; the median of “E-score (-0.5 to 0.5)” is about -0.016, and the highest 2% start at about 0.3. Only a selection was taken, and the highest values are over-represented in it overall.

Each sequence was assayed against T1, Yer184c (UniProt P39961) (assay: PBM E-score (8-mer binding enrichment) (E-score (-0.5 to 0.5)); higher = stronger / more preferred TF binding). Conditions: protein concentration: 100 nM; construct: GST-full length.
T1 sequence: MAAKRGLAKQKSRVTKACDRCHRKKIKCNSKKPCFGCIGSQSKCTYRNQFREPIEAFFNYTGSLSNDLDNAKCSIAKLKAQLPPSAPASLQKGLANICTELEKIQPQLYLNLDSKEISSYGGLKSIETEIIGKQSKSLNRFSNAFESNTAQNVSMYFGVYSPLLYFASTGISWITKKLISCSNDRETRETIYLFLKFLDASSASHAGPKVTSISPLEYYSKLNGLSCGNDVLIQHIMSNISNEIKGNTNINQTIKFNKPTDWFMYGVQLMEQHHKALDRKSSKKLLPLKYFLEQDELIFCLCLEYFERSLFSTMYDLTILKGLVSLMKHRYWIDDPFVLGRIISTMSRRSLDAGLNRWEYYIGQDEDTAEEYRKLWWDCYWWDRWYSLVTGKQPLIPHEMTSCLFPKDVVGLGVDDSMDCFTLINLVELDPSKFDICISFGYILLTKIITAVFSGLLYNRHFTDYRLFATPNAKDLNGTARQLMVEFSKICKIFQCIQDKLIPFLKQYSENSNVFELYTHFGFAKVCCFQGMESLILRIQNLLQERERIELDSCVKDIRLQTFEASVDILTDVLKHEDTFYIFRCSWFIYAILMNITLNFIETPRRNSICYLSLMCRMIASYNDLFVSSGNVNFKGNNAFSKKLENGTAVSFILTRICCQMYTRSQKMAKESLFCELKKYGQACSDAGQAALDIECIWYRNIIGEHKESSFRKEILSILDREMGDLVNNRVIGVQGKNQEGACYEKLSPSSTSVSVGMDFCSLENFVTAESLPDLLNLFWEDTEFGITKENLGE
Description: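 Universal 'all 10-mer' protein binding microarrays (Agilent AMADID 015681) probed with GST-tagged S. cerevisiae TFs (full-length or DBD) made by in vitro transcription/translation (PURExpress), about 100-200 nM. Bound TF was detected with fluorescent anti-GST. Each ungapped 8-mer (which stands for itself and its reverse complement) is scored by the PBM enrichment score (E-score), a modified Wilcoxon-Mann-Whitney statistic from -0.5 to +0.5, computed with the Universal PBM Analysis Suite. Scale: above 0.35 generally sequence-specific binding.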

Sequence	PBM E-score
CATGCCAG	-0.161
AATCCTGA	0.0482
ATCGGCAA	0.246
ATAGAATC	0.128
CGAACCGC	0.189
ACCCGGCA	0.187
ATTAACCA	-0.114
CACTCGGC	0.331
CTCGGACA	0.306
ACCGAGAA	0.282
CACACCGG	0.0348
AACCGGAG	0.358
CATCCGTC	-0.0104
ACGGAACA	0.303
ATTTTCCA	0.178
ACTCGATA	0.0187
GGGCGGTA	-0.0752
GCTATGGA	-0.192
CATCCGAA	0.338
ATTGAGTA	0.191
ATCGGCCA	0.125
CACCGGCG	0.238
GGCCGGCC	0.384
CATGTGAA	-0.0476
CAGGGAAA	0.0066

Sequence	PBM E-score
CCCACCTA	-0.241
CTAATAAA	0.0623
ACACCGGA	0.246
ACTATCGA	-0.203
TACGCTAA	0.0349
GTCACTTA	0.122
CAAGCCGA	0.324
CACCAGAC	-0.00896
TCGAGACA	-0.0512
AAATATGC	0.0299
CTTCCGGC	0.343
ACTCCGAG	0.233
GACAGAGC	-0.128
ATGATCAC	-0.0394
ACAGCCGA	0.0776
CCGAGCGC	0.361
CAAATTAA	0.0386
AAATGCTT	0.0617
GTATCTTA	0.197
AACGGAGC	-0.0449
ATGGAGAG	-0.0917
GCGGAATA	0.205
GCTCAAAA	0.199
CGGAACAA	0.39
CTCGGCAA	0.319

Sequence	PBM E-score
CTGCATAA	0.11
ATGCACCC	-0.147
CGGAACCG	0.364
CCGCGCGA	0.183
AGGTGAAC	-0.112
CAGAGCAG	-0.00548
CGATACCA	-0.0309
AATTCGGT	0.301
ACGGATAG	0.139
GATCCGGA	0.395
AATAGCGG	0.0178
CTTCTGAC	-0.218
AATGCCAT	0.055
TCGGCGAA	0.294
ATCGGCCG	0.388
CACTCCGC	-0.0284
CATGCTTA	-0.103
CTGGGCGA	-0.206
ATACTCCC	0.059
AAGGCCGT	0.156
GCCCGAAC	0.0908
AAGCGTGT	-0.217
ACTCGGCT	0.209
ATCGCCGG	0.39
GGTTCCGA	0.278

Sequence	PBM E-score
CCGATTCC	0.164
ACGCCAAT	-0.0124
ATCCGGGC	0.363
AGGACAAG	-0.102
AAGATCCG	0.091
TTGATAAA	0.329
ATTTCGGG	0.157
CCGGCTAG	0.277
GGAGGTAA	-0.0289
TATATAAA	0.289
GTCTCCGA	0.243
AAGCTCCT	-0.237
ATCCGGTG	0.353
ACTGGGTC	-0.271
CAATTCCG	0.315
CACCAAAG	0.0906
AGTGCCAG	-0.28
ACGGATTC	0.197
AGGGCAAC	-0.00172
AACTAGTG	-0.0163
AAACGATC	0.161
GGGACAAC	-0.0988
ACATACCA	-0.12
CATCCGAG	0.212
CTACGGAA	0.205

Sequence	PBM E-score
CGGGCCCG	0.351
AAAAATAA	0.237
ACTCGGCA	0.299
ATCAGCCC	-0.386
CCACAAGA	0.0207
ATATTAAA	0.368
GACCATCC	-0.237
GCAAGGGC	-0.274
CTGGAACA	0.122
GGTACTAA	-0.00623
CGAGACGA	-0.0371
GTACCGGA	0.285
CATCCGCA	0.108
CCGGCATC	0.322
ATTTCTTA	0.216
ACTCGGAA	0.341
ACACTAGC	-0.101
CCGGGACC	0.342
CCCCGGGA	0.119
AGGGACCG	-0.165
CGTAGCTC	-0.0585
AAGCCGAG	0.286
GCCGAGAC	0.327
CGCCCGGA	0.264
CCTCGAGG	-0.112

Sequence	PBM E-score
CATGCCGG	0.366
ATTTATTC	0.329
AGCCGGCA	0.404
ACCGGAAG	0.279
ATGTGAGG	0.0347
GCCGAGAA	0.368
AGTCCCCC	-0.483
TAAATTTA	0.311
CCGGCGGA	0.369
ATTGTGAG	0.09
AACAAGAA	0.257
CTCCGGGA	0.205
CGCCCGGC	0.213
TCGGAAAA	0.382
ACCTAGTC	-0.244
GTAGCTAA	-0.0505
AACGAAGT	-0.0531
GTCGCGAA	0.00034
ACAATTGT	0.097
CCCGGAAA	0.396
AGGGATAG	-0.208
GGGATAGA	-0.186
GCTATCCC	-0.16
GTATGCTA	-0.0379
GAATCTAC	0.0543

Sequence	PBM E-score
AAGCCGTA	0.224
GGTGTTCA	0.0476
ATGCCGAG	0.346
CCGCCGCC	0.0576
AATGGGTC	-0.184
GGGCATGA	-0.275
CTCGACCC	-0.118
GGCGCCAA	-0.0615
ACGGCACG	0.194
ATGAAACA	0.02
CTCTCGTA	-0.204
ACTCTGGC	-0.105
GATCGGGC	0.00638
GTGCCGAA	0.387
AGTTCGAG	-0.00888
CAGGAACC	-0.147
AGCCCGGC	0.309
CCAGATGC	-0.103
ATCAATGA	0.2
CAGGCCCA	-0.211
TGGATCAA	-0.0363
GCCGGCCA	0.348
GATTCGGC	0.364
GTCATTCA	0.0449
CCCGGACC	0.149

Sequence	PBM E-score
CTCCAGTC	-0.195
GTGCACAA	-0.028
ATTTTAAC	0.028
CAGAAGGA	-0.224
ACGGCTAA	0.233
ACGGATAA	0.299
GAACATTC	0.102
CAACGGAG	0.0267
CTCTCGGC	0.238
AAATTTGT	0.213
GTGGCCAC	-0.0584
AATTCCAA	0.116
AAAATCGG	0.15
ATCATTCA	0.195
AGCCGGTC	0.144
TATTAATA	-0.00461
CCGAACCA	0.154
AATTTATA	0.24
AGTTACGA	0.107
GATCTGTA	-0.0435
TGGGTCAA	-0.147
CAAGCCTG	-0.271
CTCCGGAA	0.402
ATCGGATC	0.298
AGTTCACG	-0.0529

Sequence	PBM E-score
CCGGAAAG	0.312
TCGGCTAA	0.313
AAATGATC	-0.0261
AAGGGGTA	-0.351
ATTCGCCC	-0.127
AGCGGTGC	-0.168
CAAGCGTC	-0.0502
GGCCGAAC	0.305
AACGATGT	0.13
CGTTACCC	-0.104
AGGCTCAC	-0.273
CCGGATAA	0.4
CATTAGGG	-0.12
AAAAATGC	0.143
CATATATA	0.28
AGACTCTA	-0.124
ACAAGTAC	0.00537
CGGCCGAC	0.381
ACCGGCCA	0.173
GTATATAC	-0.0816
CGGCCGTC	0.278
GAACAGCA	0.123
ACCCGGCT	0.22
CCGGCCAC	0.24
TCAATGGA	-0.0551

Sequence	PBM E-score
GCCAACAC	0.0745
AAATTCCG	0.384
TGGGCTAA	-0.147
TGGGATAA	-0.0513
AGGGAACC	-0.101
ATCTAGCC	0.00276
TAGGTGAA	0.0169
AACTTACG	0.0113
ATCTTCGC	-0.0164
GAGTTGAC	-0.0176
TGACTGAA	-0.14
ATTTGTGA	0.0908
GTCCGAAC	0.23
ACAATCGT	-0.28
AATAAATA	0.414
CCGGCGTA	0.313
AAACCCGC	0.135
GTTTAAAC	0.32
CCGGACAC	0.286
TCCGTAAA	0.303
AACCGGAA	0.34
CCCGGCAG	0.131
GATGCCGC	0.106
ACGGCCGC	0.244
GGAGTTGA	0.0129

Sequence	PBM E-score
TGGTAAAA	0.203
CTCGCTTC	-0.0232
CCTCGGCC	0.257
GTCTCATA	-0.0146
ATATTGGC	-0.0624
CTTTAGTA	-0.0339
TCCGCCGA	0.316
CGGATACG	0.247
ATCACAAT	0.0634
CTCGGCGA	0.399
ACTCCGAA	0.241
CAACCGGA	0.373
ATCCTTGC	-0.0624
AAGGTGTA	-0.105
GCGCCGCA	0.166
CAACGCCG	0.294
ATATTGCG	-0.0525
CACATCCG	0.282
ATTTCGGA	0.348
CGGCGCAA	0.178
ACAAAACT	0.144
AATGCCGC	0.199
CGCAGTGC	-0.204
GTGTGGGA	-0.0509
CTCTCCGA	0.149

Sequence	PBM E-score
CGGCTTAG	0.213
AGGCGATC	-0.168
GGTTACAA	0.23
GGGCGATA	-0.222
GCCGAAGA	0.315
AACTCCGG	0.424
CTTCCCGA	0.148
CGGAATTC	0.277
CCGGAGTC	0.235
ATAAGATC	-0.0275
TATTCCGA	0.389
AGATGGCG	0.0474
TATAAAAA	0.373
AAATCCGC	-0.00733
ACACAGGT	-0.289
CCCCGGAA	0.151
CCTGCTGC	-0.143
AGAAGCTC	0.0486
AATGGTTA	-0.0173
TCGGGTAA	0.0925
CGCGTAGC	-0.0173
AACTCCGT	0.222
TCCGGCGA	0.38
GATTGGGA	-0.133
AAACCGGT	0.216

Sequence	PBM E-score
TCATTAAA	0.343
AGGCATTA	-0.187
AGGCTCAG	-0.163
AATTGTCG	0.035
ATCACGGA	0.307
ATACCCGA	0.111
ACAACCCG	0.0761
AGAGGTTG	-0.19
AATTTCCA	0.145
GATAAAAA	0.29
CAGTCCCA	-0.171
ACCGAAAA	0.349
ACCCGGGA	0.367
CAAAAGGG	-0.101
TGGAACCA	0.138
CTGCCGTC	-0.066
AACCGAAA	0.345
GCTACCGA	0.0575
CTGAGTGA	0.24
CCTCTTCG	-0.00118
GAATATAA	0.085
ACGGATGC	0.203
CTTAGTGC	0.081
GAAGGGGA	-0.201
CGGCGCCA	0.162

Sequence	PBM E-score
CGGATAGA	0.338
GATTTGTA	0.103
GCTGTTAC	-0.0967
ACCCGGGC	0.233
ACCACGGA	0.107
AATCCGCA	0.101
GTTTTAAA	0.131
CGGACAAG	0.234
CATCTGCA	-0.0527
CTTCGGAC	0.325
CCGACTGA	0.00051
ATCATTAG	0.037
GACGGACA	0.121
CGGGAAAC	0.286
CCGGGTTA	0.25
GCGGATAA	0.224
CCCGAGCC	0.155
AGCCGCGG	0.419
ATTTCTTG	0.216
ATAGTCGA	0.0238
AACCAACG	-0.0237
